Sa RN4220 lethal – kills Staphylococcus aureus RN4220 | S. aureus RN4220 growth, OD600, 16 h | inhibition, % (concentration not given with the values) | actives 0.33% (n = 330,000) | AID 1259311; in the data active = inhibition above about 85%;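 also: plate controls were untreated cells for no effect and reference antibiotic for full effect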
TcdB inh – blocks C. difficile toxin B glycohydrolase activity. TcdB glycohydrolase enzymatic assay, plate reader. inhibition, % at 9.99 µM. actives 0.24% (n = 350,000). AID 652162; in the data active = inhibition above about 10%
Target sequence (P18177 whole entry, looked up): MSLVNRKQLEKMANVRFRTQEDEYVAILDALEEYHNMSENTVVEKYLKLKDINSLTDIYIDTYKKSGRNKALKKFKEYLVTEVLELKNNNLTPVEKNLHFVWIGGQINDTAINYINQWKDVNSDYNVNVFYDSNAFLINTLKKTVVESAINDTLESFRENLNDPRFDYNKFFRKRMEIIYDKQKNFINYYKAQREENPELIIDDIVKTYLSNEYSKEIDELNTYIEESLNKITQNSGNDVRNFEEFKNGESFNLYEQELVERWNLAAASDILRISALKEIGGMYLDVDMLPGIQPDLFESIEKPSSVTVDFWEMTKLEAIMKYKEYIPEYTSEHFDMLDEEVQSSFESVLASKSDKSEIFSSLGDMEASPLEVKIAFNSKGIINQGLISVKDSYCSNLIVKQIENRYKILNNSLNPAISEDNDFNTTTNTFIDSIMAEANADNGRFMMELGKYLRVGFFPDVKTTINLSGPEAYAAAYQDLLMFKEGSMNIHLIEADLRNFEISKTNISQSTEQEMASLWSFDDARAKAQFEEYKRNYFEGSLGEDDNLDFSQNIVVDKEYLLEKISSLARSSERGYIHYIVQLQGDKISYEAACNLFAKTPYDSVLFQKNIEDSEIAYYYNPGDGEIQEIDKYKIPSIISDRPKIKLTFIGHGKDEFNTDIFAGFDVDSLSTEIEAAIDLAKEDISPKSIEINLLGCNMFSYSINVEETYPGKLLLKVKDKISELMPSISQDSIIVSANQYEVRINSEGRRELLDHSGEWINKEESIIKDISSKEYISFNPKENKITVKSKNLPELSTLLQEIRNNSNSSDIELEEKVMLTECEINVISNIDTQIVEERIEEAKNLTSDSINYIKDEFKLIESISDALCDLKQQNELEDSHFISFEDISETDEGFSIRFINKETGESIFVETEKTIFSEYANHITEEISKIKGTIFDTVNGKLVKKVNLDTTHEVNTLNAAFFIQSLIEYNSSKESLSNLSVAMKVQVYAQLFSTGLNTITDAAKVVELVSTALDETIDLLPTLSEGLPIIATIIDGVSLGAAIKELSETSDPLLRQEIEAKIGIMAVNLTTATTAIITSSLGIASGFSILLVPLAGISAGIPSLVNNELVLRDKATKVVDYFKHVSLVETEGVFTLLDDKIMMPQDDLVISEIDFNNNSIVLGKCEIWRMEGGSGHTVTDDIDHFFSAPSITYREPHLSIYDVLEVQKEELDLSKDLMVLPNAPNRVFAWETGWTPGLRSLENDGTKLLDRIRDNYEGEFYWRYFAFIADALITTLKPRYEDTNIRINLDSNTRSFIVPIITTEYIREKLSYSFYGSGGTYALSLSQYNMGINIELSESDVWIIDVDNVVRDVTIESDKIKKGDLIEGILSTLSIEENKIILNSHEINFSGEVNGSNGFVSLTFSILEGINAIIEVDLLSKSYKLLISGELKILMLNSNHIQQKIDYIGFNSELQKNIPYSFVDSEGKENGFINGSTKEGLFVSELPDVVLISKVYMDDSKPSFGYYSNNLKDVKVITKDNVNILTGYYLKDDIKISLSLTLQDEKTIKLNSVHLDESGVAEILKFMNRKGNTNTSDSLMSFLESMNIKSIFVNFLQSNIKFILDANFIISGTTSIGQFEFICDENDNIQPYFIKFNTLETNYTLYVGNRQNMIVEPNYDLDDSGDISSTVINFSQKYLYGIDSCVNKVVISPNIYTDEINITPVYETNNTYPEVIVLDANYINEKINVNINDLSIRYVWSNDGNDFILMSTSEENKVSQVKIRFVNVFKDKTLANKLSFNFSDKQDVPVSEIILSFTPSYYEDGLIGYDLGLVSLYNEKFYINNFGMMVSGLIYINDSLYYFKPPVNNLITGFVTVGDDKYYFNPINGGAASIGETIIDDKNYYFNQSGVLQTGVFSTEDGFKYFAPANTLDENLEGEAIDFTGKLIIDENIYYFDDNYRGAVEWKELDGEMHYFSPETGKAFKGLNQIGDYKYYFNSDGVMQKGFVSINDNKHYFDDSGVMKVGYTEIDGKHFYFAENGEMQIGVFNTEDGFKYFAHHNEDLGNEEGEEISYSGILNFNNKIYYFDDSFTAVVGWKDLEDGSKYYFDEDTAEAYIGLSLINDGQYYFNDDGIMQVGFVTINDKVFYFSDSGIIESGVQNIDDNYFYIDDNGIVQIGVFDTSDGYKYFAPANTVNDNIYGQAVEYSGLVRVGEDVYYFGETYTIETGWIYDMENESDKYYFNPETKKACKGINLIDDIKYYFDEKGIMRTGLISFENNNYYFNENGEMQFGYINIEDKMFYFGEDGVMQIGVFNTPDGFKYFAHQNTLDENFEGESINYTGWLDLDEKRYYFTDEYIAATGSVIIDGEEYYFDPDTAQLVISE
PrP UTR inh – inhibition of PrP 5' UTR reporter expression. inhibition, % (concentration not given with the values). cell-based PrP 5' UTR mRNA reporter, plate reader. actives 0.35% (n = 340,000); in the data active = inhibition above about 52%; also: 0 = median of the neutral control wells
PfHsp40 rescue – rescue of PfHsp40-mediated yeast toxicity. actives 0.68% (n = 340,000). S. cerevisiae expressing PfHsp40, growth rescue, ATP luminescence. AID 504582. growth rescue, % at 12.5 µM; in the data active = growth rescue above about 28%, passing the limit was not always enough; inconclusive = no clear call, values can overlap the other calls;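 also: yeast W303a lacking pdr1 and pdr3 grown in galactose medium; growth measured after three days at 30 °C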
ugtP null kill – kills S. aureus RN4220 lacking UgtP | AID 1259309 | growth inhibition, % (concentration not given with the values) | actives 0.54% (n = 330,000) | S. aureus RN4220 ugtP deletion, OD600 growth, 16 h; in the data active = growth inhibition above about 68%;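 also: plate controls were untreated wells for no effect and antibiotic for full effect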
PrP 5UTR single – prion 5' UTR mRNA inhibition, cherry-pick retest | cell-based prion protein 5' UTR reporter, plate reader | AID 504592 | inhibition, % at 2.5 µM | actives 48% (n = 1,100) | shares compounds with PrP UTR inh; in the data active = inhibition above about 54%; inconclusive = no clear call, values can overlap the other calls
An asterisk follows results filed as active; ? = inconclusive; . = no result shown. Rows were chosen to be rich in hits. Some 1.2% of all compounds tested hit in one or more screens of this group.

SMILES | Sa RN4220 lethal | TcdB inh | PrP UTR inh | PfHsp40 rescue | ugtP null kill | PrP 5UTR single
COc1ccc([C@@]23Oc4cc(OC)cc(OC)c4[C@]2(O)[C@H](O)[C@H](C(=O)N(C)C)[C@H]3c2ccccc2)cc1 | . | -4 | 79* | -2 | . | 85*
CC(C)NC(=O)N1[C@H](CO)[C@@H](c2ccccc2-c2ccc(F)cc2)[C@@H]1C#N | . | -1 | . | . | . | .
C[C@@H]1COC(=O)[C@@H](Cc2ccc(F)cc2)C/C=C\C[C@H](CC(=O)N(CCO)Cc2ccccc2)C(=O)N1 | 1 | 1 | 85* | 1 | -1 | -14
COc1ccc2c3c([nH]c2c1)C(C)=NCC3 | 8 | 1 | -11 | -1 | 6 | .
C/C(=N\NC(N)=O)c1ccccc1 | . | 1 | 72* | -1 | . | -7
CO[C@H]1CN(C)C(=O)c2ccc(NC(=O)NC(C)C)cc2OC[C@H](C)N(CCC(F)(F)F)C[C@H]1C | . | 0 | . | . | . | .
O=c1cc2c(nn1Cc1cccc(Cl)c1)-c1ccccc1CC2 | 3 | . | 57* | 47* | -6 | 17
Cc1cc(C2=NNC(=NC3CC3)SC2)c(C)n1Cc1ccco1 | 3 | -1 | 88* | 0 | -5 | 87*
O=C(C[C@H]1C=C[C@H](NS(=O)(=O)c2ccccc2)[C@@H](CO)O1)NCc1ccc(Cl)c(Cl)c1 | . | 1 | . | . | . | .
Cc1ccc(C(=O)Nc2nc3ccccc3[nH]2)cc1 | 6 | 4 | 61* | -3 | 1 | 65*
COc1ccc(CC2NCC(O)C2OC(C)=O)cc1 (stereo not drawn) | . | 0 | 77* | 2 | . | 95*
O=C(CC(O)CCc1ccccc1)c1ccc(O)cc1 (stereo not drawn) | 4 | 0 | 79* | -2 | 2 | -16
CCn1cc(C(=O)O)c(=O)c2cnc(N3CCN(C(=S)Nc4ccc(F)cc4)CC3)nc21 | 10 | 1 | . | . | -7 | .
CCn1c(NN=O)nc2ccccc21 | -2 | 1 | 7 | 140* | 12 | .
C[C@H]1CN([C@@H](C)CO)C(=O)c2cccc(NC(=O)C3CCOCC3)c2O[C@H]1CN(C)S(=O)(=O)c1ccc(Cl)cc1 | . | 0 | . | . | . | .
COCCCN=C1NN=C(c2cc(C)n(Cc3ccco3)c2C)CS1 | 2 | 1 | 68* | -1 | -3 | 82*
O=C(CNC(=O)c1ccccc1)OCc1cccc(Br)c1 | 2 | 1 | -17 | 2 | 46 | .
COc1cc2c(cc1OC)CN(C(=O)[C@@H]1[C@H]3C(=O)O[C@H](c4ccccc4)[C@H](c4ccccc4)N3[C@H](c3ccccc3OCCO)[C@@]13C(=O)Nc1ccc(C#CC4(O)CCCCCC4)cc13)CC2 | . | 0 | . | . | . | .
CC(=O)OC1C(O)C(C)OC(OC2C(OC(=O)C3CCC4C(C3)OC3(CC(OC(=O)/C=C/c5ccccc5)C(C)CO3)C43CO3)OC(C)C(O)C2OC(C)=O)C1O (stereo not drawn) | . | 0 | 84* | 3 | . | 83*
O=C(O)c1ccccc1SSc1ccccc1C(=O)O | 7 | 0 | -22 | 0 | 10 | .
COCC(=O)N1[C@H](C#N)[C@H](c2ccc(C3=CCCC3)cc2)[C@@H]1CO | . | 0 | . | . | . | .
COc1ccc(C=Cc2c(-c3ccccc3OC)sc3ccccc23)cc1OC | -2 | . | . | . | 6 | .
CCC1CCCCN1C(=S)NC(=O)c1ccc(F)c(S(=O)(=O)N2CCOCC2)c1 (stereo not drawn) | 3 | . | 59* | 0 | 0 | 5
CCOC(=O)[C@]12Cc3cc(Cl)ccc3C1N(Cc1ccccc1)C(=O)c1ccccc12 (stereo partly drawn) | -2 | . | . | . | -22 | .
Cn1c2ccccc2c(=O)c2cc(C#CC3(O)CCCCC3)ccc21 | 3 | 1 | 65* | 4 | 10 | 34
SMILES | Sa RN4220 lethal | TcdB inh | PrP UTR inh | PfHsp40 rescue | ugtP null kill | PrP 5UTR single
O=C(O)c1cc(-c2ccc3c(c2)OCO3)nc2ccccc12 | 0 | . | -18 | -1 | -16 | .
Cc1ccc(-c2c(C(=O)NN=CC3CCCCC3)nnn2-c2nonc2N)cc1 | 3 | . | . | . | -3 | .
COCC(=O)N1[C@@H](CO)[C@@H]2c3ccccc3N(C(=O)NC(C)C)C[C@@H]21 | . | 1 | . | . | . | .
CCn1c2c(c(=N)c3c1CCC3)CCCC2 | 3 | 0 | . | . | 9 | .
CS(=O)(=O)N1CCN(c2ncnc3c2cnn3-c2ccccc2)CC1 | 6 | 0 | 55* | 0 | 6 | -28
O=C(O)c1ccc(N/N=C/c2ccc3nccnc3c2)cc1 | . | -1 | 84* | -2 | . | 85*
CCOc1ccc(NC(=O)Nc2cccc(C(=O)O)c2)cc1 | . | -1 | 88* | -2 | . | 91*
Cc1ccnc(NC(=O)c2cc3ccccc3o2)c1 | 1 | -1 | 58* | -1 | 5 | ?

Assay outcomes (PubChem BioAssay)
